Source: PubChem BioAssay AID2227 (Johns Hopkins Ion Channel Center, 2009)
Among all 310,000 compounds or so, about 1,300 (0.42%) were called active. The sample holds actives, similar compounds and a random draw of the others, so the mix is not that of the screen.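 How the source made its calls: active means B-score of calcium response area above 5 SD of library B-scores, with initial fluorescence ratio within 5 SD of library; inactive means the rest.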

These compounds were tested against Short transient receptor potential channel 4 (Mus musculus) (UniProt Q9QUQ5) (assay: positive allosteric modulators of TRPC4, primary screen, cell-based, mouse TRPC4beta, HEK293 mu-opioid, Fluo-4 calcium (AID 2227;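 on B-score: B-score of integrated fluorescence ratio over time as area under calcium response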)). Settings: DAMGO EC20, Fluo-4 Ca2+ flux, at 10 µM; hits give high values.
Chain of Short transient receptor potential channel 4 (Mus musculus) (Q9QUQ5 whole entry, looked up): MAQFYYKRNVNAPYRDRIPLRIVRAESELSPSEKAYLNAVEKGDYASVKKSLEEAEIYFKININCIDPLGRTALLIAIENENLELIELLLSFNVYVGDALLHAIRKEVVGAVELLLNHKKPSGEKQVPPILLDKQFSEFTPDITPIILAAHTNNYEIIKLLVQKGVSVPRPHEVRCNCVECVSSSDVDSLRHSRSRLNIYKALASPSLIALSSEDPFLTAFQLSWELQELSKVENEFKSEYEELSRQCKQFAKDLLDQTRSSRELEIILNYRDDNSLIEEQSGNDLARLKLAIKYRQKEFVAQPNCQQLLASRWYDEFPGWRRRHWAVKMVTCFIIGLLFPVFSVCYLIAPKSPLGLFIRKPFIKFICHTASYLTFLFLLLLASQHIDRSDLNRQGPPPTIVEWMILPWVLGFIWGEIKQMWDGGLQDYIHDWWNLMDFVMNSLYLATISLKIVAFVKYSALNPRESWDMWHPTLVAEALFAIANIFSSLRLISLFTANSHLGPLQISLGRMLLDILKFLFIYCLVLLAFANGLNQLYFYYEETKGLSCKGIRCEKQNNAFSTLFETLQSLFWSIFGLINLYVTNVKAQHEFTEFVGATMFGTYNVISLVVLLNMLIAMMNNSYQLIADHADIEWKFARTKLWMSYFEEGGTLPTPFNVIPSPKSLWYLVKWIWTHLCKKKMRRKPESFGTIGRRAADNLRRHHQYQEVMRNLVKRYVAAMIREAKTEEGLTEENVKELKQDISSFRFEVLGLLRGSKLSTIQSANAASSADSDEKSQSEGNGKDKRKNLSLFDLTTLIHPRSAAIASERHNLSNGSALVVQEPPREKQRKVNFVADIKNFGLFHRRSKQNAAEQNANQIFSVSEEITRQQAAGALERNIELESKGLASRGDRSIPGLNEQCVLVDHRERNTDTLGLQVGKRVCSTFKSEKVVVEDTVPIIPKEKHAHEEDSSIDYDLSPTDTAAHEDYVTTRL
`Cc1ccc(/C=N/NC(=S)Nc2cccc(S(=O)(=O)N(C)C)c2)o1` was tested, and the B-score was “inactive”. In the case of `CCCCN(C)CCNC(=O)C1CCCN(S(=O)(=O)c2cccc3nsnc23)C1` (configuration not stated), the B-score is reported as 25 (active). For `Clc1cccc(Cl)c1OCCOCCNCc1ccccc1`, the B-score was “inactive”. With `c1ccc(Cc2ccc(OCCn3ccnc3)cc2)cc1` the B-score was “inactive”. With `Cc1ccc(NC(=S)NC(=O)c2ccc(-c3ccccc3)cc2)cc1` the B-score was “inactive”. With `C=CCc1cccc2cc(C(=O)OCC)c(=O)oc12` the B-score was “inactive”. `CCOC(=O)C1=C(NC(=S)NC(=O)c2ccccc2)c2ccccc2CC1(C)C` was tested, and the B-score was 25 (active). In the case of `NC(=O)CSc1nnc(NC(=O)c2ccc3ccccc3c2)s1`, the B-score is reported as “inactive”. For `COc1cc(/C=C2/SC(=S)N(Cc3ccccc3)C2=O)cc(OC)c1O`, the B-score was “inactive”. For `CN(C)CCCSc1ccccc1NC(=O)/C=C/c1ccccc1`, the B-score was “inactive”. `Cc1ccc(CN2CCN(/N=C/c3ccco3)CC2)c(C)c1` was tested, and the B-score was “inactive”. With `N=c1c2c3c(sc2ncn1CCCN1CCOCC1)CCCCC3` the B-score was “inactive”. In the case of `CCOC(=O)c1ccc(-c2ccc(C(=O)Nc3cccnc3)o2)cc1`, the B-score is reported as “inactive”. With `CN1CCC(=O)N([C@H](CO)Cc2ccccc2)CC1` the B-score was “inactive”. In the case of `C=C(C)COc1ccc(-c2ncncc2-c2ccc(OC)cc2)c(O)c1`, the B-score is reported as “inactive”. `COc1ccc(S(=O)(=O)n2cnc3ccccc32)c(C)c1` was tested, and the B-score was “inactive”. With `CCn1cc(C(=O)NCCO)c(=O)c2cc(F)c(N3CCN(C)CC3)cc21` the B-score was “inactive”. In the case of `CCc1ccc2c(c1)C1(NN=C(c3ccccc3)S1)C(=O)N2` (configuration not stated), the B-score is reported as 11 (active). `CCn1cc(C(=O)N2CC=C(c3ccccc3)CC2)c(=O)c2ccc(C)nc21` was tested, and the B-score was “inactive”. `COC(=O)c1cc(S(=O)(=O)N2CCC(C(N)=O)CC2)oc1C` was tested, and the B-score was “inactive”. With `O=C(N/N=C/c1ccc(Cl)cc1)c1nc2ccc([N+](=O)[O-])cc2c(=O)[nH]1` the B-score was “inactive”. In the case of `Cc1cccc(NC(=O)c2cc([N+](=O)[O-])ccc2N2CCN(C)CC2)c1`, the B-score is reported as 21 (active). In the case of `COc1cc2c(C(=O)N3CCN(C)CC3)c(CSc3ccccc3)n(C)c2cc1Br`, the B-score is reported as 18 (active). In the case of `C=CCC1(C(=O)N(C)Cc2ccccc2)CCN(C(=O)OC(C)(C)C)CC1`, the B-score is reported as “inactive”. In the case of `OCCNc1nc2ccccc2n1-c1ncnc2sc3c(c12)CCC3`, the B-score is reported as “inactive”. `Cc1cccc(NC(=O)c2cccc(S(=O)(=O)N3CCCC3)c2)n1` was tested, and the B-score was “inactive”. For `Cc1ccc(-c2nnn(CC(=O)N(CCO)C(C(=O)NC(C)(C)C)c3ccncc3)n2)cc1` (configuration not stated), the B-score was 10 (active). `Cc1[nH]n(-c2ccccc2)c(=O)c1N=Nc1ccccc1C(=O)N1CCCCC1` was tested, and the B-score was “inactive”. For `COc1cc(C(=S)N2CCOCC2)ccc1O`, the B-score was 42 (active). For `COc1ccc(OC)c(S(=O)(=O)N2CCCC(C(=O)NCCc3ccccc3)C2)c1` (configuration not stated), the B-score was “inactive”. `CN(C)CCOCCOc1ccc(Cl)c2ccccc12` was tested, and the B-score was “inactive”. In the case of `CC(NS(=O)(=O)c1ccc(Br)cc1)C(=O)NCC1CCCO1` (configuration not stated), the B-score is reported as “inactive”. `CCn1cc(C(=O)NCC(=O)NC(C)(C)CO)c(=O)c2cc3c(cc21)OCO3` was tested, and the B-score was “inactive”. `Cc1c(NC(=O)C(=O)N/N=C/c2cccs2)c(=O)n(-c2ccccc2)n1C` was tested, and the B-score was “inactive”. For `CCOC(=O)C1CCCN(CCSc2ccc(C)cc2)C1` (configuration not stated), the B-score was “inactive”. For `Cc1cccc(CN2CCC(CNC(=O)Nc3ccc(F)c(Cl)c3)CC2)c1`, the B-score was “inactive”. With `COc1ccccc1NS(=O)(=O)c1ccc(C(=O)N2CCN(c3ccccc3O)CC2)cc1` the B-score was “inactive”. For `COc1nc(NC2CCCCC2)nc(N2CCCCCC2)n1`, the B-score was “inactive”. `C(=N\n1cnnc1)/c1cccnc1` was tested, and the B-score was “inactive”. With `COC(=O)Cc1csc(/N=C/c2c(O)n(-c3cccc(C(F)(F)F)c3)c(=O)c3ccccc23)n1` the B-score was “inactive”. `Cc1ccc(N2C(=O)C(NC(=O)c3c(F)cccc3F)(C(F)(F)F)C3=C2CC(C)(C)CC3=O)cc1` (configuration not stated) was tested, and the B-score was 119 (active). In the case of `Clc1ccc(CN2CCN(/N=C/c3cccnc3)CC2)cc1`, the B-score is reported as 12 (active). `N=c1c2c3c(sc2ncn1N)CCCC3` was tested, and the B-score was “inactive”. In the case of `Cc1cc(S(=O)(=O)c2cc3ccc(O)c(C)c3oc2=O)ccc1F`, the B-score is reported as “inactive”. `COC(=O)C1=C(C)NC(=O)CC1c1ccccc1OC` (configuration not stated) was tested, and the B-score was “inactive”. `O=C(c1ccc(F)cc1)c1c[nH]c(C(=O)NCc2cccnc2)c1` was tested, and the B-score was “inactive”. With `O=S(=O)(Nc1cccc(-n2cnnn2)c1)c1cnc(Cl)c(Cl)c1` the B-score was “inactive”. For `N#Cc1cccc(OC(=O)c2ccc3c(=O)n4c(nc3c2)CCC4)c1`, the B-score was “inactive”. `CC1CCCCC1NC(=O)CO/N=C/c1ccc(OC(F)F)cc1` (configuration not stated) was tested, and the B-score was “inactive”. In the case of `CCCCCCCNc1nc(Cl)nc(NCCO)n1`, the B-score is reported as “inactive”. In the case of `Cc1ccccc1CC1(CO)CCCN(Cc2ccc3c(c2)OCCO3)C1` (configuration not stated), the B-score is reported as “inactive”. In the case of `Cc1cc2cc3c(N)[nH]nc3nc2cc1C`, the B-score is reported as 11 (active).
